Compound activity: PubChem, National Center for Advancing Translational Sciences (NCATS)
Tb PFK inh-1: T. brucei PFK enzyme inhibition; T. brucei PFK, ADP-Glo luminescence; Potency, µM (highest dose often 57.5 µM), for inactives: at the top dose activity, negative = inhibition, most hits filed as inhibitors; actives 0.17% (n = 330,000);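 also: potency is read from the fitted curve at half-maximal effect; 0% = uninhibited 1x PFK enzyme wells and -100% = no-enzyme wells; nearly all actives have a fitted effect of over 60% in size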
Target sequence (O15648 whole entry, looked up): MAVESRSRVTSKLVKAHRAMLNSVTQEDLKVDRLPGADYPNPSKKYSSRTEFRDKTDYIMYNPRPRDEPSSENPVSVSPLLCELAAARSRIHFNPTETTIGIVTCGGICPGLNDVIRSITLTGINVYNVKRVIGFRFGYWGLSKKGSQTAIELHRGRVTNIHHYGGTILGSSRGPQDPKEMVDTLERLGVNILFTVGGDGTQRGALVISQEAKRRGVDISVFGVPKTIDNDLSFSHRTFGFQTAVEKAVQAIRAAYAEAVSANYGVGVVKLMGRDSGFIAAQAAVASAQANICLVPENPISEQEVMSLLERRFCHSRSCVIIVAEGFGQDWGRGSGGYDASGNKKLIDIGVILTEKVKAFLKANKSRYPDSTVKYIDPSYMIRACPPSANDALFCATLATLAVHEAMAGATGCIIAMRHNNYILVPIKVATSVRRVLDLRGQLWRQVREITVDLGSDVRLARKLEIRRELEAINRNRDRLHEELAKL
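Compounds were pin-transferred as a titration series up to 57 uM into substrate buffer (0.5 mM F6P, 0.1 mM ATP, pH 8.0), then 1.25 nM PFK was added and reactions ran 45 min before ADP-Glo detection.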
RXFP1 antag: blocks the human relaxin receptor RXFP1; Q9HBX9; HEK293-RXFP1, relaxin-stimulated cAMP HTRF, 30 min; active compounds read low; activity change, negative = inhibition, % at 57.5 µM; actives 0.59% (n = 350,000); AID 1259400;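 active = activity change of -60% or lower, but not beyond a set lower limit; inconclusive = change between -60% and -40%, or beyond the set limit; inactive = change above -40%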; also: % is scaled to controls: 0 for no effect and ±100 for the full control effect
RXFP1 agonist: agonists of human relaxin receptor RXFP1; Q9HBX9; HEK293T-RXFP1 cAMP TR-FRET, 30 min; response scale: percent of porcine relaxin response, buffer zero; Potency, µM (highest dose often 57.5 µM), for inactives: top-dose activation, hits mostly activators; actives 0.3% (n = 370,000); also: potency is read from the fitted curve at half-maximal effect; % is scaled to controls: 0 for no effect and ±100 for the full control effect; nearly all actives have a fitted effect of over 60% in size
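cAMP rise read by TR-FRET after 30 min, 37C compound exposure (up to 58 uM) in RXFP1-transfected HEK293 cells with Ro 20174 present. EC50 from Hill-equation fits, with 29 nM porcine relaxin as 100% and buffer as basal.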
gsp antagonist: antagonizes gsp, the McCune-Albright syndrome mutation; gsp-mutant cells, cAMP HTRF, 30 min; Potency, µM (series often up to 76.9 µM), without a hit: at the top dose activity change, negative = inhibition, usual class: inhibitors; AID 624288; actives 0.4% (n = 340,000); calls by dose curve; cell line not stated here;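 also: intracellular cAMP measured with PDE inhibitor Ro 20-1724 present during compound exposure; potency is read from the fitted curve at half-maximal effect; % is scaled to controls: 0 for no effect and ±100 for the full control effect; nearly all actives have a fitted effect of over 65% in size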
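G418-selected cells were plated in DMEM/10% FBS for 16-24 h at 37C, then treated with compounds plus the PDE inhibitor […] (300 uM solution added) for 30 min at 37C. Intracellular cAMP was measured by HTRF after 30 min lysis at room temperature.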
gsp ag: gsp mutant agonism | gsp mutant cells, cAMP HTRF, 30 min | Potency, µM (highest dose often 76.9 µM), inactives show top-dose activation (cAMP increase), hits mostly activators | actives 0.13% (n = 340,000) | AID 624287; active = well fitted activation curve with a large enough effect; inconclusive = small, poorly fitted or top-dose-only effect, or another doubt; inactive = no such curve, though single readings can be large or run the other way; cell line not stated here;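 also: phosphodiesterase inhibitor Ro 20-1724 added with compounds to block cAMP breakdown; potency is read from the fitted curve at half-maximal effect; nearly all actives have a fitted effect of over 60% in size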
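Cells stably selected in G418 were plated at 2000/well, grown 16-24 hr, then given compounds in DMSO with the PDE inhibitor […] (300 uM solution added) for 30 min at 37C; cAMP was read by HTRF.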
p53 reactivator: restores transcriptional activity of mutant p53; H1299 p53-A138V BP100-luciferase reporter, luminescence, 24 h; Potency, µM (highest dose often 92.2 µM), inactives show top-dose activity change, positive = activation, usual class: activators; actives 0.063% (n = 320,000); also: potency is read from the fitted curve at half-maximal effect; % of control where 0% means no effect; nearly all actives have a fitted effect of over 45% in size
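p53-null H1299 cells stably carrying temperature-sensitive p53-A138V and a BP100-luciferase reporter were pinned with compounds (4-point, 1:5 series) and held 24 hrs at 37 deg C. Luminescence was read 10 min after detection reagent.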
TbPFK ATP: orthogonal confirmation of T. brucei phosphofructokinase inhibitors; shares compounds with Tb PFK inh-1; Tb PFK enzyme, ATP depletion, Kinase-Glo Plus luminescence; Potency, µM (doses to about 57.5 µM), for inactives: top-dose inhibition; actives 47% (n = 1,100); AID 504636; calls by dose curve; also: potency is read from the fitted curve at half-maximal effect; nearly all actives have a fitted effect of over 60% in size
Tb PFK inh-2: T. brucei PFK enzyme inhibition, hit validation; shares compounds with Tb PFK inh-1; purified T. brucei PFK, ADP-Glo luminescence, 45 min; Potency, µM (series often up to 57.5 µM), without a hit: at the highest dose activity change, negative = inhibition, most hits filed as inhibitors; actives 41% (n = 1,100);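 also: potency is read from the fitted curve at half-maximal effect; plate controls were full PFK enzyme control for no effect and no enzyme control for full effect; nearly all actives have a fitted effect of over 60% in size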
* hit, by the source's call; [ ] = remark or other dose. Rows were chosen to be rich in hits. Some 1.1% of all compounds tested hit in one or more screens of this group. Unless noted, calls follow the shape of the dose curve; as a rule, active = well fitted curve in the direction sought with a large enough effect; inconclusive = small, poorly fitted or top-dose-only effect, or another doubt; inactive = no such curve, though single readings can be large; an effect the other way counts as inactive or inconclusive.

Screening Cc1cccc(C)c1OCC(=O)Nc1ccc(Cl)cc1C(=O)c1ccccc1 returned RXFP1 antag -11 and RXFP1 agonist 2%.
`CC(C)C12CN3CCN(CC(C3)/C1=N\O)C2` gave Tb PFK inh-1 0%, RXFP1 antag 3, RXFP1 agonist 0%, gsp antagonist 12%, gsp ag inconclusive and p53 reactivator 0%.
Screening O=[N+]([O-])/C=C\c1ccc(N2CCCC2)c(F)c1 returned Tb PFK inh-1 inconclusive, RXFP1 antag -68*, RXFP1 agonist 0%, gsp antagonist -7%, gsp ag 2%, p53 reactivator -8%, TbPFK ATP 2.4µM* and Tb PFK inh-2 6µM*.
Screening CC(=O)N1CCN(c2ccc(NC(=O)c3ccc(Cl)c([N+](=O)[O-])c3)cc2)CC1 returned Tb PFK inh-1 inconclusive, RXFP1 antag 2, RXFP1 agonist 1%, gsp antagonist inconclusive, gsp ag 16%, p53 reactivator -1%, TbPFK ATP inconclusive and Tb PFK inh-2 30µM*.
COc1cc(/C=C(\C#N)c2nc3ccccc3s2)cc([N+](=O)[O-])c1O was read as Tb PFK inh-1 inconclusive, RXFP1 antag -7, RXFP1 agonist 2%, gsp antagonist inconclusive, gsp ag -1%[15.4 µM], p53 reactivator 3%, TbPFK ATP -27% and Tb PFK inh-2 inconclusive.
`CC(=O)NC1=NC(=O)/C(=C/c2cc(C)n(-c3cccc(C(=O)O)c3)c2C)S1` gave Tb PFK inh-1 inconclusive, RXFP1 antag -18, RXFP1 agonist 0%, gsp antagonist -30%, gsp ag 8%[15.4 µM], p53 reactivator 0%, TbPFK ATP inconclusive and Tb PFK inh-2 inconclusive.
For O=[N+]([O-])c1oc2ccc3ccccc3c2c1CCO the results were RXFP1 antag -3, gsp antagonist 1% and gsp ag 16%.
Screening Cc1cc(N2CCOCC2)nc2ccc(NC(=O)CCC(=O)N3CCC4(CC3)OCCO4)cc12 returned Tb PFK inh-1 -1%, RXFP1 antag -10, RXFP1 agonist 0%, gsp antagonist -8%, gsp ag -22% and p53 reactivator inconclusive.
Screening CC(=O)c1c(C)nc(-c2ccc(Cl)cc2)nc1N=CN(C)C returned Tb PFK inh-1 2.7µM*, RXFP1 agonist 1%, gsp antagonist 4%, gsp ag 3%, p53 reactivator inconclusive, TbPFK ATP 9.5µM* and Tb PFK inh-2 12µM*.
Cc1ccc(NC(=O)c2ncn(CCCNCCN3CCOCC3)n2)cc1C was read as gsp antagonist -7%.
Screening NC(=O)N/N=C1\c2ccccc2-c2c(C(N)=O)cccc21 returned Tb PFK inh-1 inconclusive, RXFP1 antag 8, RXFP1 agonist 0%, gsp antagonist -16%, gsp ag 16%, p53 reactivator -2%, TbPFK ATP 11% and Tb PFK inh-2 -4%.
Screening Cc1ccc(CN2C3CCCC2CC(NC(=S)NCc2ccccc2)C3)cc1 (stereo not given) returned Tb PFK inh-1 7%, RXFP1 antag -15, RXFP1 agonist -4%, gsp antagonist 7%, gsp ag -10%[15.4 µM] and p53 reactivator 6%.
Screening C/C(=N\NC(=O)C(C)Nc1cccc(Cl)c1)c1ccc([N+](=O)[O-])cc1 (stereo not given) returned Tb PFK inh-1 inconclusive, RXFP1 antag -6, RXFP1 agonist 0%, gsp antagonist -5%, gsp ag 16%, p53 reactivator -9%, TbPFK ATP inconclusive and Tb PFK inh-2 inconclusive.
Screening O=C(COc1ccccc1[N+](=O)[O-])N/N=C/c1ccc(O)c([N+](=O)[O-])c1 returned Tb PFK inh-1 inconclusive, RXFP1 antag -34, RXFP1 agonist 3%, gsp antagonist -29%, gsp ag 1%, p53 reactivator -1%, TbPFK ATP -28% and Tb PFK inh-2 inconclusive.
`O=C(NNS(=O)(=O)c1ccccc1F)c1cc(-c2ccccc2)n[nH]1` gave Tb PFK inh-1 inconclusive, RXFP1 antag -13, RXFP1 agonist 3%, gsp antagonist -6%, gsp ag 1%[15.4 µM], p53 reactivator -7%, TbPFK ATP -29% and Tb PFK inh-2 inconclusive.
Screening Cc1ccccc1NC(=O)CSc1ccsc1[N+](=O)[O-] returned Tb PFK inh-1 27µM*, RXFP1 agonist 4%, gsp antagonist 15%, gsp ag 17%, p53 reactivator 9%, TbPFK ATP 11µM* and Tb PFK inh-2 17µM*.
`O=C(O)COc1ccccc1C=NNc1ccc([N+](=O)[O-])cc1S(=O)(=O)Nc1ccc(Cl)cc1` gave Tb PFK inh-1 19µM*, RXFP1 antag -16, gsp antagonist 6%, gsp ag -18%, p53 reactivator -1%, TbPFK ATP 30µM* and Tb PFK inh-2 inconclusive.
For O=c1c(O)c(-c2ccc(O)c(O)c2)oc2cc(O)cc(O)c12 the results were Tb PFK inh-1 inconclusive, RXFP1 antag 8, RXFP1 agonist -1%, gsp antagonist 2% and p53 reactivator inconclusive.
`CS(=O)(=O)N1CC(C(=O)NC2CCCC2)Oc2ccc(Cl)cc21` (stereo not given) gave Tb PFK inh-1 19µM*, RXFP1 antag -4, RXFP1 agonist 0%, gsp antagonist -8%, gsp ag 16%, p53 reactivator -3%, TbPFK ATP 9.5µM* and Tb PFK inh-2 24µM*.
For C=CCSC1=N/C(=C\C=C\c2ccco2)C(=O)S1 the results were Tb PFK inh-1 17µM*, RXFP1 antag -20, RXFP1 agonist 0%, gsp antagonist -3%, gsp ag inconclusive, p53 reactivator 4%, TbPFK ATP inconclusive and Tb PFK inh-2 inconclusive.
O=c1[nH]c(=O)n(-c2cccc(Cl)c2)c(O)c1/C=N/c1ccccn1 was read as Tb PFK inh-1 2%, RXFP1 antag -10, RXFP1 agonist 1%, gsp antagonist -1%, gsp ag -35% and p53 reactivator 3%.
CC(C)CNC(=O)c1cccc(NC(=O)c2ccc(Cl)c([N+](=O)[O-])c2)c1 was read as Tb PFK inh-1 24µM*, RXFP1 antag inconclusive, RXFP1 agonist 3%, gsp antagonist inconclusive, gsp ag inconclusive, p53 reactivator 2%, TbPFK ATP 11µM* and Tb PFK inh-2 21µM*.
